Unmarked numbers belong to inactive results. For some of these results: Results with a measured potency or affinity are listed apart. Active and inactive are the calls of the source. Unless noted, no rule for the calls is given here.
Key:
[1] = antimalarial activity against Dd2 strain (AID 2302;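 active = growth inhibition above 50% at the single 2 µM test dose, taken to imply half-maximal potency below 2 µM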;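 also: 0% = DMSO untreated growth and 100% = chloroquine plus artemisinin killed control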); details: P. falciparum Dd2 in RBCs, LDH growth readout, 72 h; at 2 µM; stronger effect = higher value
[2] = human hepatoma cell viability loss – ATP luminescence, cytotoxicity control for P. falciparum antimalarial project, primary screen (AID 2303;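 active = inhibition above 50%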;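 also: 0% = DMSO wells and 100% = digitonin-killed cells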); details: HepG2 viability, 24-48 h, at 10 µM, stronger effect = higher value
[3] = target: L-lactate dehydrogenase (Plasmodium falciparum (isolate CDC / Honduras)) (UniProt Q27743); test: PfLDH activity inhibition – cell lysate, 3D7 strain, counter-screen for P. falciparum growth inhibition project (AID 2304);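 also: 0% = vehicle and 100% = reference inhibitor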; details: P. falciparum 3D7 crude extract, LDH APAD/NBT absorbance; at 2 µM; stronger effect = higher value
[4] = inhibition of 3D7 malaria parasite growth – strain 3D7 (AID 2306);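 also: 0% = DMSO wells and 100% = chloroquine plus artemisinin control wells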; details: P. falciparum 3D7 erythrocytic growth, LDH absorbance, 72 h; at 2 µM; stronger effect = higher value
[5] = target: Calcium-dependent protein kinase 1 (Plasmodium falciparum (isolate 3D7)) (UniProt P62344); test: PfCDPK1 kinase inhibitors, biochemical, TCAMS library (AID 1159585; cut-off not given, nearly all actives have IC50 up to about 0.98 µM;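 also: inhibitors leave more ATP so luminescence rises with inhibition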); details: recombinant PfCDPK1, Kinase-Glo ATP depletion luminescence
[6] = target: Plasmodium falciparum protein kinase 6 (PK6, PF3D7_1337100) (UniProt Q8IDW1); test: PfPK6 kinase inhibitors, biochemical, TCAMS library (AID 1159586); details: recombinant PfPK6, Kinase-Glo ATP depletion luminescence
[7] = target: Protein kinase 7 (PK7), Plasmodium falciparum 3D7 (PF3D7_0213400) (UniProt Q7YTF7); test: inhibition of Plasmodium PK7 catalytic activity – biochemical, TCAMS antimalarial set, Kinase-Glo luminescence (AID 1159587); details: recombinant PfPK7, Kinase-Glo ATP depletion luminescence
[8] = target: Calcium-dependent protein kinase 4 (Plasmodium falciparum (isolate 3D7)) (UniProt Q8IBS5); test: PfCDPK4 kinase inhibitors, biochemical, TCAMS library (AID 1159588; cut-off not given, nearly all actives have IC50 up to about 0.91 µM); details: recombinant PfCDPK4, Kinase-Glo ATP depletion luminescence
Chain of Calcium-dependent protein kinase 4 (Plasmodium falciparum (isolate 3D7)) (Q8IBS5 whole entry, looked up): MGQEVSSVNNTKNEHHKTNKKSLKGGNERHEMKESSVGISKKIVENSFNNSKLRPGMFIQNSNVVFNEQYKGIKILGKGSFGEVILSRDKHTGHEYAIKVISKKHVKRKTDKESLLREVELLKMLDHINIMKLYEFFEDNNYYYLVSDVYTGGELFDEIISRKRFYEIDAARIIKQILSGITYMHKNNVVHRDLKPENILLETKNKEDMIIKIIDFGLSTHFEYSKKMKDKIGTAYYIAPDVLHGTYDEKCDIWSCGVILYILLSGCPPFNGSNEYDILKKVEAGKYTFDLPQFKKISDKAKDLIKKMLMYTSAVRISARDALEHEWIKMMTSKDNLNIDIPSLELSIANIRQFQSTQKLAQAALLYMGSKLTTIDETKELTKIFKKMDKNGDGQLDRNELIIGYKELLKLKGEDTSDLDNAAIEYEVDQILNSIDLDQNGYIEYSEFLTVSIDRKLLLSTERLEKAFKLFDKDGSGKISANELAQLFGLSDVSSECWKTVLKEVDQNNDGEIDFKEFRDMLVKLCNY

Chain of Plasmodium falciparum protein kinase 6 (PK6, PF3D7_1337100) (Q8IDW1 1-305): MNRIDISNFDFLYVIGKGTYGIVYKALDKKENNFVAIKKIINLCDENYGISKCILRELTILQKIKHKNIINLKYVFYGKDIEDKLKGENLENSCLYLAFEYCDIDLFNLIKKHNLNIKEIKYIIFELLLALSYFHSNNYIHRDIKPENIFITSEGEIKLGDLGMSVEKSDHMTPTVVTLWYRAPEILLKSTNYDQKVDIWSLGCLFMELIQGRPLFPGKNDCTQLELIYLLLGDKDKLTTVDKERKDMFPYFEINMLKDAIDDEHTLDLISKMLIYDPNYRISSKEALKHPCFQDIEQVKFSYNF
Chain of L-lactate dehydrogenase (Plasmodium falciparum (isolate CDC / Honduras)) (Q27743 whole entry, looked up): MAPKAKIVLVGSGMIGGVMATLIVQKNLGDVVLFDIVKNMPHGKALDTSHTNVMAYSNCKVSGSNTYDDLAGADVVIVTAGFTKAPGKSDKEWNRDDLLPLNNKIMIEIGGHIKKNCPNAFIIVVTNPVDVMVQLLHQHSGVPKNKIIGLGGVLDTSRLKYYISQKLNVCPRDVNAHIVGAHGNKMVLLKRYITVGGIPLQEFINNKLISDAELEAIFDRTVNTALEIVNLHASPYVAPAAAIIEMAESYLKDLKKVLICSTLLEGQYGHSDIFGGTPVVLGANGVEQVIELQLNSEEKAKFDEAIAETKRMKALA
Chain of Calcium-dependent protein kinase 1 (Plasmodium falciparum (isolate 3D7)) (P62344 whole entry, looked up): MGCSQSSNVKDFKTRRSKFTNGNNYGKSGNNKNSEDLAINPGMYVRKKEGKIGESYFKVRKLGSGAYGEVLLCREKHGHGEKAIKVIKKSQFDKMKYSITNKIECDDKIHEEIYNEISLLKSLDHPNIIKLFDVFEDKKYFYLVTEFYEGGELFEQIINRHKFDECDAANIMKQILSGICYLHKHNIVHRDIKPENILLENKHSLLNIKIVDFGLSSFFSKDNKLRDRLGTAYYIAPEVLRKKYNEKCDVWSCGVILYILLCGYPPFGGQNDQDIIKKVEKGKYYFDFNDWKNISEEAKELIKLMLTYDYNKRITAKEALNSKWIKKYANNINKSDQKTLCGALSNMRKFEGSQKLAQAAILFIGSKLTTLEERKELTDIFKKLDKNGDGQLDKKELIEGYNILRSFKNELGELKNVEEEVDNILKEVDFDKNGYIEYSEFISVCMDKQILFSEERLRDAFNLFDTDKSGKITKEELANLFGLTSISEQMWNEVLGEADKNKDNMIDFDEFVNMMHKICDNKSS
Chain of Protein kinase 7 (PK7), Plasmodium falciparum 3D7 (PF3D7_0213400) (Q7YTF7 1-343): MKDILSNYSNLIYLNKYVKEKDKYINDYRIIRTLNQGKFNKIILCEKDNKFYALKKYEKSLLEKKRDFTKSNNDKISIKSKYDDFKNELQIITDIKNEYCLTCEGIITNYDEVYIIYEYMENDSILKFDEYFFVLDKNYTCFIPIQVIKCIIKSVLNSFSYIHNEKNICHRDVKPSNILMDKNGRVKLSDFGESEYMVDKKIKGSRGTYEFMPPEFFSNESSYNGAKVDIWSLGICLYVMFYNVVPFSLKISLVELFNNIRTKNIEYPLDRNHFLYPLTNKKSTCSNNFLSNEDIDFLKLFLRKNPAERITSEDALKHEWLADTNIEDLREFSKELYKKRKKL

| Compound | growth inhibition [1] | inhibition [2] | inhibition [3] [%] | growth inhibition [4] | outcome [5] | outcome [6] | outcome [7] | outcome [8] |
| --- | --- | --- | --- | --- | --- | --- | --- | --- |
| COc1ccc(OCCCN2CCN(CC(c3ccc(F)cc3)N3CCN(C(C)C)CC3)CC2)c2ccccc12 (stereo not drawn) | 32% | 30% | -1 | 100% (active) | inactive | inactive | inactive | inactive |
| NC1=NC(c2ccccc2)N(OCc2ccccc2)C(N)=N1 (stereo not drawn) | 21% | 5% | -6 | 96% (active) | inactive | inactive | inactive | inactive |
| C=CCn1c(Sc2ccc(C#N)c([N+](=O)[O-])c2)nnc1-c1cccc(Cl)c1 | 54% (active) | 41% | -1 | 97% (active) | inactive | inactive | inactive | inactive |
| CC(C)OC(=O)c1ccc(NC(=O)N[C@@H](Cc2ccc(O)cc2)C(=O)NC2C[C@H]3CC[C@@H](C2)N3Cc2ccccc2)cc1 (stereo partly drawn) | 19% | 0% | -5 | 92% (active) | inactive | inactive | inactive | inactive |
| CNCCNCc1cccc(-c2ccc(-c3nc4ccccc4[nH]3)s2)c1 | 9% | 8% | 0 | 99% (active) | inactive | inactive | inactive | inactive |
| CNc1nc(NN=Cc2ccccc2Cl)nc(Nc2cccc(C(F)(F)F)c2)n1 | -9% | 12% | 0 | 84% (active) | inactive | inactive | inactive | inactive |
| COc1ccc(CN(C)CCCOc2ccc(NC(=O)C=Cc3ccc(C(C)(C)C)cc3)cc2)cc1OC | 87% (active) | 14% | 2 | 101% (active) | inactive | inactive | inactive | inactive |
| N#Cc1ccc(C=Cc2nccc3c2[nH]c2ccccc23)cc1 | 28% | 33% | 0 | 97% (active) | inactive | inactive | inactive | inactive |
| Cc1cccc2[nH]c(-c3cccc(-c4cccc(CNCCc5ccncc5)c4)c3)nc12 | 99% (active) | 20% | -2 | 101% (active) | inactive | inactive | inactive | inactive |
| COC(=O)Cc1ccc(N)c2ccccc12 | -1% | 2% | -1 | 98% (active) | inactive | inactive | inactive | inactive |
| Cc1ccc(C(c2nnnn2C2CCCC2)N(Cc2ccco2)Cc2ccccc2Cl)cc1 (stereo not drawn) | 78% (active) | 8% | -2 | 85% (active) | inactive | inactive | inactive | inactive |
| O=C(Nc1ccccc1)N(Cc1ccc(-c2ccc(CNC3CCCC3)cc2)cc1)C1CCN(Cc2ccccc2)CC1 | 61% (active) | 34% | -5 | 100% (active) | inactive | inactive | inactive | inactive |
| O=C(Nc1cccc(CN2CCCN(Cc3ccccc3)CC2)c1)c1ccc(Cl)c(Cl)c1 | 16% | 23% | -6 | 95% (active) | inactive | inactive | inactive | inactive |
| Cc1cc(CN2CC[C@H](NC(=O)c3ccc(Cl)c(Cl)c3)C2)ccc1OCCN1CCNCC1 | 1% | 15% | -1 | 94% (active) | inactive | inactive | inactive | inactive |
| COc1ccc2nc(-c3ccccc3)cc(NN=Cc3ccncc3)c2c1 | 27% | 14% | -2 | 99% (active) | inactive | inactive | inactive | inactive |
| O=C(Cc1ccc(Cl)cc1)NC1CCN(c2ccnc3cc(Cl)ccc23)C1 (stereo not drawn) | 99% (active) | 13% | -3 | 82% (active) | inactive | inactive | inactive | inactive |
| N#Cc1ccc(/C=C/C(=O)NCCCCCN2CCN(C(=O)Nc3ccc(Cl)c(C(F)(F)F)c3)CC2)cc1 | -7% | 42% | -1 | 94% (active) | inactive | inactive | inactive | inactive |
| COc1cccc(OC(C)(C)c2nc(N[C@@H](C)c3ccccc3)c3cn[nH]c3n2)c1 | 69% (active) | 44% | -4 | 89% (active) | inactive | inactive | inactive | inactive |
| c1ccc2c(NCCCCCCNc3ccnc4ccccc34)ccnc2c1 | 12% | 43% | 5 | 100% (active) | inactive | inactive | inactive | inactive |
| COc1cc2nc(N3CCC(CNC(=O)c4ccc(-c5ccc(O)cc5)cc4)CC3)nc(N)c2cc1OC | 78% (active) | 34% | -2 | 102% (active) | inactive | inactive | inactive | inactive |
| O=C(NC1CCCCC1)N(Cc1ccc(-c2ccc(CNCc3ccc4c(c3)OCO4)cc2)cc1)C1CCN(Cc2ccccc2)CC1 | 72% (active) | 28% | -2 | 102% (active) | inactive | inactive | inactive | inactive |

| Compound | growth inhibition [1] | inhibition [2] | inhibition [3] [%] | growth inhibition [4] | outcome [5] | outcome [6] | outcome [7] | outcome [8] |
| --- | --- | --- | --- | --- | --- | --- | --- | --- |
| Cc1cc2c(NC(=O)NC3CCN(CCc4ccccc4Cl)CC3)cccc2cn1 | 46% | 13% | 0 | 102% (active) | inactive | inactive | inactive | inactive |
| COc1ccc2nccc([C@@H](O)CN3CCC(NCc4ccc5c(c4)NC(=O)C(C)(C)O5)CC3)c2c1 | 70% (active) | 6% | 3 | 100% (active) | inactive | inactive | inactive | inactive |
| COc1ccc(-c2nc(NC(=O)COc3ccc(C(C)=O)cc3)sc2C)cc1 | 58% (active) | -2% | 2 | 98% (active) | inactive | inactive | inactive | inactive |
| CCN1CCC(N(Cc2ccc(-c3ccc(C(F)(F)F)cc3)cc2)C(=O)Cn2c(CCc3cccc(F)c3F)cc(=O)c3c2CCCC3)CC1 | 96% (active) | 55% (active) | 0 | 100% (active) | inactive | inactive | inactive | inactive |
| COc1ccccc1Cc1nc2ccccc2nc1SCC(=O)Nc1cccc(C(F)(F)F)c1 | 91% (active) | 8% | 0 | 97% (active) | inactive | inactive | inactive | inactive |
| Cc1cccc2[nH]c(-c3cccc(-c4cccc(NC(=O)CNc5ccc(C(N)=O)cc5)c4)c3)nc12 | 56% (active) | 15% | 6 | 100% (active) | inactive | inactive | inactive | inactive |
| Cc1c(-c2ccc3c(c2)C(NCCCN2CCCCC2)CC3)cnc(N)c1C (stereo not drawn) | 3% | 4% | -3 | 97% (active) | inactive | inactive | inactive | inactive |
| O=C(CCc1ccccc1)NC(c1ccc(Cl)cc1)c1ccc2cccnc2c1O (stereo not drawn) | 49% | 59% (active) | 2 | 95% (active) | inactive | inactive | inactive | inactive |
| CNCCNCc1ccc(-c2cccc(-c3nc4ccc(F)cc4[nH]3)c2)cc1 | 1% | 10% | -1 | 93% (active) | inactive | inactive | inactive | inactive |
| CC(C)CN1C(=O)c2ccc(C(=O)Nc3nccs3)cc2C1=O | 0% | 3% | 1 | 89% (active) | inactive | inactive | inactive | inactive |
| CCCc1cn2c3c(cc(C(=O)N[C@@H](Cc4ccccc4)[C@H](O)CNC4CCCCC4)cc13)N(C)S(=O)(=O)CC2 | 98% (active) | 3% | -2 | 99% (active) | inactive | inactive | inactive | inactive |
| CC(=O)Nc1ccc(CN2CCc3ccc(NS(=O)(=O)c4cccc(OCc5ccc(Cl)cc5)c4)cc3CC2)s1 | 7% | 23% | -3 | 93% (active) | inactive | inactive | inactive | inactive |
| COc1cc2nc(N(C)C)nc(Nc3ccc(OCc4ccccc4)cc3)c2cc1OC | 101% (active) | 91% (active) | -8 | 100% (active) | inactive | inactive | inactive | inactive |
| CCNc1cc(C(=O)N[C@@H](Cc2ccccc2)[C@H](O)CNCc2cccc(OC)c2)c(OC)c(N2CCCCS2(=O)=O)c1 | 96% (active) | 11% | -8 | 97% (active) | inactive | inactive | inactive | inactive |
| Oc1cc2c(cc1CN1CCN(Cc3cccs3)CC1)CCC2 | 91% (active) | 10% | -7 | 99% (active) | inactive | inactive | inactive | inactive |
| CCNc1cc(C(=O)N[C@@H](Cc2ccccc2)[C@H](O)CNC2(CC)CC2)cc(N2CCCCS2(=O)=O)c1 | 94% (active) | 59% (active) | 0 | 97% (active) | inactive | inactive | inactive | inactive |
| CC(Nc1cc(-c2ccccn2)nc(-c2ccccn2)n1)c1ccccc1 (stereo not drawn) | 98% (active) | 61% (active) | -3 | 85% (active) | inactive | inactive | inactive | inactive |
| O=C(NCCCCN1CCC(C(c2ccccc2)c2ccccc2)CC1)c1ccc(NC(=O)c2ccc(Cl)cc2)cc1 | 47% | 12% | -2 | 100% (active) | inactive | inactive | inactive | inactive |
| COc1ccc(CNCCCCCCCNCc2ccc(Cl)c(Cl)c2)cc1Cl | 18% | 27% | 4 | 90% (active) | inactive | inactive | inactive | inactive |
| COc1cc2nc(N3CCC(CNC(=O)c4ccc(-c5ccc(Cl)cc5)cc4)CC3)nc(N)c2cc1OC | 101% (active) | 99% (active) | 8 | 100% (active) | inactive | inactive | inactive | inactive |

Reference: PubChem BioAssay
